The supplement of paper PMC6555819

Assays:
Test in all cases: PBM binding z-score (relative to random genomic background probes); higher = stronger binding; sequences stand for … in GC…GCGATTGACAGCGTAGAATGAAGG
[1] = system: FXR:RXRa (NR concentration 270 nM, RXRa partner concentration 90 nM)
Summary of the method: (§1)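 Custom Agilent 4×180K protein-binding microarrays carried double-stranded probes, each with a 34-nt variable region. These regions held direct-repeat seeds, single-nucleotide variants, half-site ablations and random human genomic background sequences. Ligand-free nuclear receptor dimers were incubated on the arrays for 1 h, antibodies against each partner (one per run) detected binding, and scanned fluorescence was regression-normalized. Binding z-scores take the random background probes as reference.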

[2] = system: LXRa:RXRa (NR concentration 270 nM, RXRa partner concentration 90 nM)
Summary of the method: as §1

[3] = system: LXRa homodimer (NR concentration 270 nM)
Summary of the method: as §1

[4] = system: LXRb:RXRa (NR concentration 270 nM, RXRa partner concentration 90 nM)
Summary of the method: as §1

[5] = system: LXRb homodimer (NR concentration 270 nM)
Summary of the method: as §1

[6] = system: PPARa:RXRa (NR concentration 270 nM, RXRa partner concentration 90 nM)
Summary of the method: as §1

[7] = system: PPARg:RXRa (NR concentration 180 nM, RXRa partner concentration 90 nM)
Summary of the method: as §1

[8] = system: PPARg:RXRa 270nM:90nM, anti-RXR (NR concentration 270 nM, RXRa partner concentration 90 nM)
Summary of the method: as §1

[9] = system: PPARg:RXRa 30nM:10nM, anti-RXR (NR concentration 30 nM, RXRa partner concentration 10 nM)
Summary of the method: as §1

[10] = system: PPARg:RXRa 90nM:30nM, anti-RXR (NR concentration 90 nM, RXRa partner concentration 30 nM)
Summary of the method: as §1

Sequence	PBM binding z-score [1]	PBM binding z-score [2]	PBM binding z-score [3]	PBM binding z-score [4]	PBM binding z-score [5]	PBM binding z-score [6]	PBM binding z-score [7]	PBM binding z-score [8]	PBM binding z-score [9]	PBM binding z-score [10]
GGGACTGGGGCAAAGCAGGTTACCATAAGGTTGG	0.776	0.705	0.405	1.24	1.22	2.6	3.59	3.37	0.646	2.33
ATCTCTAGGTACCAAGTTCAGTGAAAGAGAGGAC	0.701	0.609	0.346	0.651	0.845	0.892	0.678	1.23	0.604	1.03
ACTAGTTGGTCAGCTGAGGTCACGCACAATTCGG	3.89	3.8	2.33	3.79	0.387	4.12	2.12	3.28	0.707	2.16
TCTTGTAGATCAGCAGGTTAAGCAAGCTGGCCAA	0.0214	0.292	-0.676	0.24	-0.51	0.793	-0.47	1.26	2.15	1.62
ATTATTAGTTGACTTAGGGCAACCGATACGACGC	0.735	0.64	1.16	0.949	1.32	0.727	1.09	0.586	0.719	0.975
CCTATTGGGCCAAGGTCATTGATCAGTCAAAGCA	3.16	2.92	0.821	2.85	-0.34	3.83	2.79	3.83	1.37	3.21
CCGACTGGGGCAAAGGCTACCATACTCAGTACGA	-0.192	-0.314	-0.186	-0.213	-1.35	2.78	6.74	6.84	5.04	6.61
TCATATAGGTTAATGCTAGGTGAAAGTCCGATCT	1.19	2.25	0.441	1.28	0.557	2.55	2.14	3.06	3.79	3.26
CGTCCAAGGTCAGAGCGGTCAGTGAATGCCGAGT	4.97	4.15	1.27	2.69	-0.231	3.86	1.33	2.69	0.148	1.42
TCTAGTTGGTCACGGAGGCCACACACGACGGGTA	0.758	0.488	-0.0408	-0.0226	-0.0385	1.02	1.19	1.94	3.1	2.46
CATACAGGGTCAGCTAGGCAAGAGTAGGGACGGC	4.09	2.76	-0.331	1.96	0.0161	4.34	3.37	3.02	0.458	1.77
TCCTATAGGTAAAAGGTGAAAGTCGGTGTGGTAA	2.04	1.54	-0.461	1.82	-0.544	4.65	7.68	7.41	7.38	8.23
TCTTGTAGATCAAGCAGGTTAAGTAAGCCTGAGT	0.318	0.3	-0.426	0.29	-0.426	0.576	-0.618	1.2	2.3	1.78
TCTATTAGTTGAAGGGTAACCGACGAGTCCGTTT	1.06	1.12	0.425	1.17	0.781	1.35	0.607	2.8	4.16	3.37
TCTTGTAGAACAATAGAGGTTAAGAAAGTGCGCT	0.656	2.99	0.526	1.58	-0.26	1.92	0.287	1.7	2.64	2.2
ATCTCTAGTTAACCAAGTTCAGTGAATGCCGAAC	0.219	1.08	1.32	0.741	0.807	0.492	-0.088	0.244	0.153	0.13
TCAGACAGGTGAACGTAACTCAGGTACGCAGTCG	0.443	0.558	-0.111	0.538	-0.313	1.43	1.05	2.06	3.66	2.83
TCTGCGAGGTCAGTTGGTCAGCTAACGAGCTGCC	4.64	3.16	0.00554	2.69	1.26	3.99	2.69	3.5	1.59	2.61
GCTAACGGGTCAAAGGTTATAGCATGAATAGAAT	7.39	5.26	0.513	5.21	0.0725	6.84	10.4	8.58	9.26	9.13
CCTATTAGTTGACCATAATGGCAACCGAAGCTCG	0.282	0.486	0.78	0.483	1.03	0.289	0.468	-0.0519	-0.187	0.0677
ATATGGAGGTTACATCCGGGTCATTCAGGCTATG	2.99	5.32	1.94	3.8	0.764	3.79	3.01	2.85	0.871	1.91
CCTATTAGTTGACCATAAAGGCAACCGAAGCTCG	0.384	0.566	0.992	0.76	0.816	-0.0568	0.377	0.275	0.147	0.00767
TAGCCTAGGTCATTGGGCCAGTTTAGTACGCATC	4.25	3.21	0.757	2.35	0.194	3.88	3.49	3.27	0.719	2.06
CGAACTAGGTCAAAACAGGACAGTGAAGGATGAT	3.26	3.07	0.154	1.86	0.313	4.54	6.73	5.86	3.32	5.36

Sequence	PBM binding z-score [1]	PBM binding z-score [2]	PBM binding z-score [3]	PBM binding z-score [4]	PBM binding z-score [5]	PBM binding z-score [6]	PBM binding z-score [7]	PBM binding z-score [8]	PBM binding z-score [9]	PBM binding z-score [10]
AGAATGAGGTTAGTAAGATCAGGGAATTGCGGTC	0.169	0.283	-0.393	0.342	-0.18	1.6	1.07	1.06	0.16	0.634
AGAACGAGGGCACGCTGAGTTGATAACAGAGTAG	0.997	0.505	-0.474	0.399	-0.662	2.29	2.11	1.82	0.679	1.14
TCTTGTAGATCAAGCAGGTTCAGAAAGCCTGAGT	0.0146	0.179	-0.177	0.301	-0.777	0.691	-0.504	1.16	2.45	1.72
CGCCCAAGGTCAGAGAGGTCAGTGAATGCCGAGT	6.04	4.89	3.24	4.24	-0.135	4.86	3.1	4.03	0.767	2.55
GCTAGTTGGTCAGGAAAAGGTCACACACCGGTCG	3.35	3.85	3.43	3.75	0.375	4.05	2.57	3.82	1.41	3.07
GGAACGAGGGCATTCGAGTTGTTAGCATGGCGAT	0.97	0.548	-0.561	-0.135	-0.712	1.18	0.562	0.571	-0.377	0.0631
TCTATTAGTTGAAGGGCAACTGACGAGTCCGTTT	0.705	0.726	0.328	0.815	0.416	1.09	0.086	2.28	3.74	3.07
TCATATAGGTAAAAGCTAGGTGAAAGTCCGATCT	0.543	0.688	-0.0379	0.557	-0.187	1.69	1	2.74	4	3.37
ATACCAAGGTGATCGTGAGGTAGTTGATACTAAC	0.206	-0.121	-0.314	-0.148	-0.349	0.00448	0.267	-0.218	-0.0247	-0.173
GCTAGCAGGTCATTTGGGTCACTCAATGACGGGC	5.14	3.76	2.34	3.32	0.927	4.37	3.89	4.06	1.29	2.66
CTCGAAAGGTCGTGCTCAGGTGAGCATACCAAAC	5.82	4.04	-0.293	3.23	0.516	4.76	3.03	4.08	1.02	2.96
GCTCTGAGGACAAGGTCAGAGCTTTGTCCGTAGA	1.69	1.56	-0.176	1.45	-0.782	2.3	1.02	2.06	0.095	1.22
ATATGTAGGTTACATCCGGGGCATTCAGGCTATG	0.427	2.23	0.412	1.16	1.07	3.19	5.17	4.28	1.77	3.18
CCGCCTGGGGCAGAAAGGTTACCATACCATCCGG	0.138	0.416	-0.112	0.678	-1.32	1.59	0.804	1.25	-0.385	0.357
TCTCGGAAGACACGAAAGGTCAGAGCTCGACATC	2.36	3.38	1.85	3.1	0.242	3.61	0.772	2.46	3.29	2.35
CCTAGTTGGTCCAGGTCACACACGCTATAGGTAC	1.93	2.22	1.52	2.41	0.771	2.58	1.47	1.46	0.532	1.01
CCGACTGGGGCAAGGTTACTATAACGCACAGCCA	0.258	1.52	-0.118	0.79	-0.963	1.59	3.02	2.98	1.03	2.21
TGTCAAAGTGCAAAGGTAACGTAAGTATCCACAC	1.4	1.63	-0.525	1.5	-0.151	3.32	5.23	5.16	2.4	4.4
CCAGACAGGTGAGAAGGAAACTCAGCCTCGATTA	0.0152	-0.159	0.111	-0.146	-0.36	0.0665	0.519	0.482	-0.0162	0.249
CCTCGGAGGGCAGAAGGTCAGAGCTGTCCGCTTT	1.58	1.92	-0.356	1.12	-1.06	2.48	0.613	2.48	-0.473	1.44
AATACAGGGTCAGCGTAGGCCAGAGTACGCACAG	5.67	4.35	0.74	2.92	0.652	4.74	4.5	3.96	0.97	2.52
CGTCCAAGGTCATTGCTAGGTCAGTGAAAGCATT	6.96	5.75	3.09	4.57	1.37	5.32	3.8	5.08	1.55	3.62
CGTCCAGGGTCATAGGAGGTCAGTGAAGACAGAT	7.36	7.25	2.83	6.26	0.185	5.85	5.65	5.78	2.38	4.63
TCGAGAAGGTTAGTCGGGGCATTCAGCCAACATA	0.663	0.631	-0.271	0.863	-0.323	1.32	0.00646	1.2	1.72	1.33
